# Assay results reported in the supplement of paper PMC12067093, “Discovery and optimisation of a covalent ligand for TRIM25 and its application to targeted protein ubiquitination” (Chemical Science, 2025).
# Of roughly 21,000 targets only a part is listed; those with the largest changes were picked by preference.
# What was measured:
# [1] = molecular target: SARS_P49591_431_VEFVHMLNATMCATTR (UniProt P49591); experiment: probe-labelled cysteine peptide fold change vs DMSO (competition) (log2 fold change); higher = less target engagement (more negative = stronger competition); settings: THP-1, incubation time: 4 h
# [2] = molecular target: SLFN11_Q7Z7L1_842_VVQLSDACDMLGDHIVLDSVRR (UniProt Q7Z7L1); experiment: as above; settings: THP-1, incubation time: 4 h
# 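Also: competitive chemoproteomic profiling in live THP-1 cells with an iodoacetamide desthiobiotin (IA-DTB) probe, comparing probe-labelled peptide intensities in compound-treated cells against DMSO-treated controls.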
# Chain of UniProt Q7Z7L1 (Q7Z7L1 whole entry, looked up): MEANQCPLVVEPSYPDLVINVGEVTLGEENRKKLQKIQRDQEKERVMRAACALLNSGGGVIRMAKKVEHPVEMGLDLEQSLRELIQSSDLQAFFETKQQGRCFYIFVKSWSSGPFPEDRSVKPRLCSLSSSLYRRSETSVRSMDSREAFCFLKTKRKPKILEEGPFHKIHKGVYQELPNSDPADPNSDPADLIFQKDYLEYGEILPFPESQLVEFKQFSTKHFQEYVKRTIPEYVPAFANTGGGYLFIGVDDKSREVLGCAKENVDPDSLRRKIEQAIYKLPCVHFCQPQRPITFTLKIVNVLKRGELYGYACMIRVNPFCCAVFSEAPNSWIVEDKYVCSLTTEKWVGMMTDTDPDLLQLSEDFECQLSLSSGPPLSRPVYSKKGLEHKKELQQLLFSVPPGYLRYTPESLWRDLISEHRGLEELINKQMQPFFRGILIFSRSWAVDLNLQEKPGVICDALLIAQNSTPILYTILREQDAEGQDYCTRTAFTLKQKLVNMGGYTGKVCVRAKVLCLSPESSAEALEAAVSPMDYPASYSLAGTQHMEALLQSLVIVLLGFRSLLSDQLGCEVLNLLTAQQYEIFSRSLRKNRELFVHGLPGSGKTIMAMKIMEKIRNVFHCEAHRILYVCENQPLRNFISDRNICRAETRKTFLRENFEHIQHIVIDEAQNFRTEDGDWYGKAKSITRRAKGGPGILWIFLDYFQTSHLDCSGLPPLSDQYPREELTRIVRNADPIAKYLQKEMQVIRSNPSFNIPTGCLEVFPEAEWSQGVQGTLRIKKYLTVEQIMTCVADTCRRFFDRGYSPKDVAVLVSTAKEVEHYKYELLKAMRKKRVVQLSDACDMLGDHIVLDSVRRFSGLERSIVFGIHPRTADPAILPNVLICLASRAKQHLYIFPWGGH
# Chain of UniProt P49591 (P49591 whole entry, looked up): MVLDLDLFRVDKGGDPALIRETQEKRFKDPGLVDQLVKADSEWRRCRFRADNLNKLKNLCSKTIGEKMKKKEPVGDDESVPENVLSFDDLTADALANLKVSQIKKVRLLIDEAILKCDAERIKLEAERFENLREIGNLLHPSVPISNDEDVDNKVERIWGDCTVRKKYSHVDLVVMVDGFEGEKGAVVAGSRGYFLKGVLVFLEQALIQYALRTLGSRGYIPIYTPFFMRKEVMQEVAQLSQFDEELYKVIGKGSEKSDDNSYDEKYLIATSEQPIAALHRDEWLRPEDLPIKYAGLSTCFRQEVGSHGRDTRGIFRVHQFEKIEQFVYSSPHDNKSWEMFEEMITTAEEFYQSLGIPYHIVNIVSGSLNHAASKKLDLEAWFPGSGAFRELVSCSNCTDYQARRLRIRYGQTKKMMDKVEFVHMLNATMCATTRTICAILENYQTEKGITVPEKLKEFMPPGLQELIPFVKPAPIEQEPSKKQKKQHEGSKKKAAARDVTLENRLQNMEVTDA
smiles,measurement,setting,value
CC1Cc2ccccc2N1C(=O)C1CCCN(C(=O)CCl)C1 (mixture of isomers) [TRIM25 ligand 11 (diastereomer mixture)],probe-labelled cysteine peptide fold change,[1]; 10 µM,0.102
same,probe-labelled cysteine peptide fold change,[1]; 50 µM,0.113
same,probe-labelled cysteine peptide fold change,[2]; 10 µM,0.174
same,probe-labelled cysteine peptide fold change,[2]; 50 µM,0.0323
